Read-out in assay [1]: Tissue Factor, F3 (gene 2152)
Kind of assay: BSK_CASM3C_TissueFactor: BioMAP Diversity Plus: CASM3C Assay for Tissue Factor Biomarker Activity (AID 2283052).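 Also: cell surface tissue factor protein level read by ELISA.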 Conditions: primary human coronary artery smooth muscle cells; actives raise or lower the signal.

Read-out in assay [2]: Interferon-gamma inducible Protein 10 (IP10), CXCL10 (gene 3627)
Put plainly: BSK_hDFCGF_IP10: BioMAP Diversity Plus: hDFCGF Assay for Interferon-gamma inducible Protein 10 (IP10) Biomarker Activity (AID 2283053). Conditions: primary human foreskin fibroblasts; actives raise or lower the signal. The gist of the method: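 Primary foreskin fibroblasts, human; 24 h compound exposure; IP-10 by ELISA; bidirectional fit vs DMSO.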

Read-out in assay [3]: Urokinase-type plasminogen activator receptor (uPAR), PLAUR (gene 5329)
Kind of assay: BSK_CASM3C_uPAR: BioMAP Diversity Plus: CASM3C Assay for Urokinase-type plasminogen activator receptor (uPAR) Biomarker Activity (AID 2283054).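 Also: cell-surface uPAR protein level quantified by ELISA.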 As to conditions: primary human coronary artery smooth muscle cells; actives raise or lower the signal.

Read-out in assay [4]: Vascular cell adhesion molecule 1 (VCAM1), VCAM1 (gene 7412)
Put plainly: BSK_CASM3C_VCAM1: BioMAP Diversity Plus: CASM3C Assay for Vascular cell adhesion molecule 1 (VCAM1) Biomarker Activity (AID 2283055).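 Also: VCAM-1 protein level quantified by ELISA on the cells.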 Conditions: primary human coronary artery smooth muscle cells; actives raise or lower the signal.

Read-out in assay [5]: Collagen III, COL3A1 (gene 1281)
Put plainly: BSK_hDFCGF_CollagenIII: BioMAP Diversity Plus: hDFCGF Assay for Collagen III Biomarker Activity (AID 2283056). Conditions: primary human foreskin fibroblasts; actives raise or lower the signal. The method, boiled down: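 hDFCGF primary human dermal fibroblasts; 24 h chemical exposure; collagen III by ELISA; bidirectional curve fit vs DMSO baseline (gain or loss of signal).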

Read-out in assay [6]: Epidermal growth factor receptor (EGFR), EGFR (gene 1956)
Put plainly: BSK_hDFCGF_EGFR: BioMAP Diversity Plus: hDFCGF Assay for Epidermal growth factor receptor (EGFR) Biomarker Activity (AID 2283057). Conditions: primary human foreskin fibroblasts; actives raise or lower the signal. The gist of the method:
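hDFCGF system, primary human foreskin fibroblasts; compound 24 h; EGFR measured by ELISA; DMSO = negative control/baseline; bidirectional fitting.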

Read-out in assay [7]: Interleukin-8 (IL8), CXCL8 (gene 3576)
Put plainly: BSK_hDFCGF_IL8: BioMAP Diversity Plus: hDFCGF Assay for Interleukin-8 (IL8) Biomarker Activity (AID 2283058). As to conditions: primary human foreskin fibroblasts; actives raise or lower the signal. The gist of the method: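 ELISA read-out of IL-8 from primary human foreskin fibroblast cultures taken 24 h after dosing; values are bidirectional fits relative to DMSO vehicle.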

Assay [8] in a line: BSK_hDFCGF_Proliferation: Cell Proliferation Assessment in the BioMAP Diversity Plus: hDFCGF Assay (AID 2283059).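 Also: curves fitted for both rise and fall of signal versus DMSO baseline.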 Conditions: primary human foreskin fibroblasts. The method, boiled down:
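This proliferation readout used SRB total-protein staining of human foreskin fibroblasts […], normalized to DMSO with bidirectional curve fitting.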

Read-out in assay [9]: Macrophage colony-stimulating factor (MCSF), CSF1 (gene 1435)
Put plainly: BSK_hDFCGF_MCSF: BioMAP Diversity Plus: hDFCGF Assay for Macrophage colony-stimulating factor (MCSF) Biomarker Activity (AID 2283060). As to conditions: primary human foreskin fibroblasts; actives raise or lower the signal. The method, boiled down: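 ELISA read-out of M-CSF in human dermal foreskin fibroblast cultures, 24 h after chemical dosing; gain or loss of signal fitted bidirectionally relative to DMSO baseline.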

The nature of assay [10]: BSK_hDFCGF_SRB: Viability Assessment in the BioMAP Diversity Plus: hDFCGF Assay (AID 2283061).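 Also: cells exposed to compound for 24 h before the read.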 As to conditions: primary human foreskin fibroblasts. The gist of the method: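 Primary human foreskin fibroblasts; 24 h post-dose; fixed 10% TCA, stained 0.1% SRB, A560 read; total protein as overt cytotoxicity measure; curves fit bidirectionally vs DMSO control.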
Read-out in assay [11]: TIMP metallopeptidase inhibitor 1 (TIMP1), TIMP1 (gene 7076)
Kind of assay: BSK_hDFCGF_TIMP1: BioMAP Diversity Plus: hDFCGF Assay for TIMP metallopeptidase inhibitor 1 (TIMP1) Biomarker Activity (AID 2283062). As to conditions: primary human foreskin fibroblasts; actives raise or lower the signal. The gist of the method:
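ELISA readout of TIMP-1 from human dermal foreskin fibroblast cultures 24 h post-dosing. Curves were fitted in both directions against DMSO baseline, with SRB total-protein staining in parallel cultures as a cytotoxicity check.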

Read-out in assay [12]: Monokine induced gamma interferon (MIG), CXCL9 (gene 4283)
Kind of assay: BSK_hDFCGF_MIG: BioMAP Diversity Plus: hDFCGF Assay for Monokine induced gamma interferon (MIG) Biomarker Activity (AID 2283063). Conditions: primary human foreskin fibroblasts; actives raise or lower the signal. The method, boiled down:
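Fibroblasts (human foreskin, primary) dosed, 24 h, MIG by ELISA; fit bidirectional vs DMSO.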

Read-out in assay [13]: Matrix Metallopeptidase 1 (MMP1), MMP1 (gene 4312)
Kind of assay: BSK_hDFCGF_MMP1: BioMAP Diversity Plus: hDFCGF Assay for Matrix Metallopeptidase 1 (MMP1) Biomarker Activity (AID 2283064). Conditions: primary human foreskin fibroblasts; actives raise or lower the signal. The method, boiled down:
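Primary human foreskin fibroblasts in the hDFCGF system were dosed with test chemical, and MMP1 was measured by ELISA 24 h later. Values come from bidirectional curve fitting against the DMSO baseline.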

Read-out in assay [14]: Vascular cell adhesion molecule 1 (VCAM1), VCAM1 (gene 7412)
Kind of assay: BSK_hDFCGF_VCAM1: BioMAP Diversity Plus: hDFCGF Assay for Vascular cell adhesion molecule 1 (VCAM1) Biomarker Activity (AID 2283065).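 As to AC50: VCAM-1 protein level quantified by ELISA after 24 h chemical exposure.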 As to conditions: primary human foreskin fibroblasts; actives raise or lower the signal. The gist of the method:
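ELISA read-out of VCAM-1 on human skin fibroblasts, 24 h post-dose; gain or loss of signal fitted bidirectionally against DMSO baseline.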

Read-out in assay [15]: Plasminogen activator inhibitor-1 (PAI1), SERPINE1 (gene 5054)
Kind of assay: BSK_hDFCGF_PAI1: BioMAP Diversity Plus: hDFCGF Assay for Plasminogen activator inhibitor-1 (PAI1) Biomarker Activity (AID 2283066). As to conditions: primary human foreskin fibroblasts; actives raise or lower the signal. The method, boiled down:
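Primary dermal fibroblasts (human foreskin), hDFCGF system; compound 24 h; PAI-1 by ELISA; bidirectional fit vs DMSO control.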

Read-out in assay [16]: Interferon-gamma inducible Protein 10 (IP10), CXCL10 (gene 3627)
Put plainly: BSK_KF3CT_IP10: BioMAP Diversity Plus: KF3CT Assay for Interferon-gamma inducible Protein 10 (IP10) Biomarker Activity (AID 2283068). As to conditions: primary human keratinocytes with fibroblasts; actives raise or lower the signal. The gist of the method:
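Signal is secreted/surface IP-10 by ELISA in a human primary skin co-culture of keratinocytes and foreskin fibroblasts, taken 24 h post-dosing; DMSO served as negative control.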

Assay [17] can be described thus: BSK_KF3CT_SRB: Viability Assessment in the BioMAP Diversity Plus: KF3CT Assay (AID 2283069).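 Also: total protein by sulforhodamine B staining as a cytotoxicity measure; read 24 h after compound addition.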 As to conditions: primary human keratinocytes with fibroblasts. The gist of the method:
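Human primary keratinocyte plus foreskin fibroblast co-culture exposed to chemicals for 24 h. Total protein measured by 0.1% sulforhodamine B staining after 10% TCA fixation, read at 560 nm; bidirectional fitting versus DMSO baseline.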

Read-out in assay [18]: Interleukin-1 alpha (IL1a), IL1A (gene 3552)
Kind of assay: BSK_KF3CT_IL1a: BioMAP Diversity Plus: KF3CT Assay for Interleukin-1 alpha (IL1a) Biomarker Activity (AID 2283070). As to conditions: primary human keratinocytes with fibroblasts; actives raise or lower the signal. The gist of the method: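 Human keratinocyte plus foreskin fibroblast primary co-culture, sampled 24 h after chemical dosing. IL-1a measured by ELISA; responses fitted bidirectionally against DMSO baseline (negative control), so gain or loss of signal both count.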

Read-out in assay [19]: TIMP metallopeptidase inhibitor 2 (TIMP2), TIMP2 (gene 7077)
Kind of assay: BSK_KF3CT_TIMP2: BioMAP Diversity Plus: KF3CT Assay for TIMP metallopeptidase inhibitor 2 (TIMP2) Biomarker Activity (AID 2283071). Conditions: primary human keratinocytes with fibroblasts; actives raise or lower the signal. The gist of the method: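 Cells: human keratinocytes co-cultured with foreskin fibroblasts. Treat with chemical, 24 h. Measure TIMP-2 by ELISA; fit curves bidirectionally vs DMSO baseline.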

Read-out in assay [20]: Intercellular Adhesion Molecule 1 (ICAM1), ICAM1 (gene 3383)
Put plainly: BSK_KF3CT_ICAM1: BioMAP Diversity Plus: KF3CT Assay for Intercellular Adhesion Molecule 1 (ICAM1) Biomarker Activity (AID 2283067). Conditions: primary human keratinocytes with fibroblasts; actives raise or lower the signal. The gist of the method:
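ELISA readout of ICAM-1; KF3CT human skin co-culture (keratinocytes + foreskin fibroblasts), 24 h post-dose; gain/loss fit vs DMSO baseline.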

Structures are written as SMILES. Activity calls are given as the source filed them. The calls were made as follows: active = hit-call score of the fitted dose curve at least 0.9, where 1 is the maximum; inactive = score below 0.9.

This is an account of results in PubChem BioAssay (EPA / NIEHS).

Usually AC50 stands for the concentration at which the activity in the assay is half-maximal.

As for `O=Cc1ccco1`, the outcome in assay [1], in assay [2], in [3], in [4], in [5] and in assay [6] was inactive. The result in assay [7], in assay [8], in [9], in assay [10], in assay [11] and in assay [12] was inactive. The result in assay [13], in [14], in assay [15], in [16], in assay [17] and in assay [18] was inactive. Moreover, the result in assay [19] was inactive.
With `Nc1ccc(Cl)cc1N`, the result in assay [1], in assay [2], in assay [3], in [5], in assay [6] and in [7] was inactive. In addition, the result in assay [10], in assay [11], in assay [12], in [13], in assay [15] and in assay [16] was inactive. Besides, the result in [17], in [18] and in [19] was inactive. Moreover, the AC50 in [4] was 3.97 µM (active); in assay [8], 11.2 µM (active); in assay [9], 6.73 µM (active); in [14], 9.2 µM (active).
Take `C1=Cc2cccc3cccc1c23`: the result in assay [1], in assay [2], in assay [3], in assay [4], in assay [5] and in assay [6] was inactive. The result in [7], in assay [8], in [9], in assay [10], in assay [11] and in assay [12] was inactive. Further, the outcome in assay [13], in assay [14], in [15], in [16], in assay [17] and in [18] was inactive. Moreover, the result in assay [19] was inactive.
Take `CS(=O)(=O)NC(=O)c1cc(Oc2ccc(C(F)(F)F)cc2Cl)ccc1[N+](=O)[O-]`: the result in assay [2], in assay [3], in assay [4], in [5], in assay [6] and in [7] was inactive. The result in assay [8], in [9], in assay [10], in [11], in assay [12] and in assay [13] was inactive. Besides, the result in [14], in assay [15], in assay [20], in assay [16], in assay [17] and in assay [18] was inactive. For the same molecule, the outcome in assay [19] was inactive.
Regarding `Nc1cc(Cl)cc(C(=O)O)c1Cl`, the outcome in [1], in assay [2], in [3], in [4], in assay [5] and in assay [6] was inactive. Further, the outcome in assay [7], in assay [8], in assay [9], in assay [10], in [11] and in assay [12] was inactive. Further, the result in assay [13], in [14], in assay [15], in assay [16], in assay [17] and in assay [18] was inactive. The result in [19] was inactive.
